Changes are numbered by the printed parent chain.
Tests used:
Assay in all cases: protein-binding microarray (PBM); PBM: ~300 nM protein, 6 mM HEPES pH 7.8, 80 mM KCl, 0.5 mM EDTA, 0.5 mM EGTA, 6% glycerol, 35 ng/ul poly-dIdC, 1% milk, 1 h, room temperature; Ap Aiptasia and Nv Nematostella (sea anemones) / Co Capsaspora / Aq Amphimedon (sponge) / Dm Drosophila / Hu human; RHD is the Rel homology domain; high values mean tight binding
Settings in all cases: dsDNA, one strand shown
GST-Ap-NF-kB RHD = target: T1, GST-Ap-NF-kB RHD (Exaiptasia pallida (Aiptasia), UniProt A0A913YAJ5 2-422)
T1 sequence: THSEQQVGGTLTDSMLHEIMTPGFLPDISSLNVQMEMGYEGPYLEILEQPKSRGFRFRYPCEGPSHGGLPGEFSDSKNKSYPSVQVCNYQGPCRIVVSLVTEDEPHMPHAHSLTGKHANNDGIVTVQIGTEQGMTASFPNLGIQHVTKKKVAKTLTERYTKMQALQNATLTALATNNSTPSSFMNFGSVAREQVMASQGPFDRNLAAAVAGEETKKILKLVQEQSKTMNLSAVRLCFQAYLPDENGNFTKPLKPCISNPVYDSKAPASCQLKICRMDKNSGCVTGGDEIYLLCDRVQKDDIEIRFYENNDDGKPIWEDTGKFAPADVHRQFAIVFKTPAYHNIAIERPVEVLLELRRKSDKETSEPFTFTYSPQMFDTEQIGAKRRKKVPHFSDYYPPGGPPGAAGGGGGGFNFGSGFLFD

[1] = target: T2, GST-Nv-NF-kB (Cys allele) (Nematostella vectensis, UniProt E5G601 2-411)
T2 sequence: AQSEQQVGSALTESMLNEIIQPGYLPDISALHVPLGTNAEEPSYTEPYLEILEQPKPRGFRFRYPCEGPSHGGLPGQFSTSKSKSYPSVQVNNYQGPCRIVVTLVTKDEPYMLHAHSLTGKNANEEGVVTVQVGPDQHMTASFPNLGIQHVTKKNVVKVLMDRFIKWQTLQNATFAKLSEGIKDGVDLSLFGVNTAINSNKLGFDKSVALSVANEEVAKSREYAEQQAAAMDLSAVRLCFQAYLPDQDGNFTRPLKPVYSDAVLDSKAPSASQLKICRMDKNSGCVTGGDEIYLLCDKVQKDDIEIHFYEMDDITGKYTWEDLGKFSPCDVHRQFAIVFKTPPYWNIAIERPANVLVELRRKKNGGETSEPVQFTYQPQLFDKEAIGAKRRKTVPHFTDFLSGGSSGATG

[2] = target: T3, GST-Nv-NF-kB (Ser allele) (Nematostella vectensis, UniProt A7UNT2 2-411)
T3 sequence: T2 sequence with Q21R, C66S, S207N, E215Q, V217A, E225K, A268E, D399E

GST-Co-NF-kB = target: T4, GST-Co-NF-kB (Capsaspora owczarzaki, UniProt F1ARL5 200-546)
T4 sequence: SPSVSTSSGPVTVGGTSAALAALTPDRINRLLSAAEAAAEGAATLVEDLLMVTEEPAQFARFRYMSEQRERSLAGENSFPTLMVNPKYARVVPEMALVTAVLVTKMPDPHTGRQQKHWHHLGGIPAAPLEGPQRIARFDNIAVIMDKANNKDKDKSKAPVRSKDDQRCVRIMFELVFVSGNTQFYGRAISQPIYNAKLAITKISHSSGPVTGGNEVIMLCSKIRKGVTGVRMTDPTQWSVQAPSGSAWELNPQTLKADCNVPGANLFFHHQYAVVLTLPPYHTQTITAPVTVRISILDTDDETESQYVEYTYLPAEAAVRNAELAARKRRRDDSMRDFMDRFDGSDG

GST-Dm-Relish = target: T5, GST-Dm-Relish (Drosophila melanogaster, UniProt Q94527 99-473)
T5 sequence: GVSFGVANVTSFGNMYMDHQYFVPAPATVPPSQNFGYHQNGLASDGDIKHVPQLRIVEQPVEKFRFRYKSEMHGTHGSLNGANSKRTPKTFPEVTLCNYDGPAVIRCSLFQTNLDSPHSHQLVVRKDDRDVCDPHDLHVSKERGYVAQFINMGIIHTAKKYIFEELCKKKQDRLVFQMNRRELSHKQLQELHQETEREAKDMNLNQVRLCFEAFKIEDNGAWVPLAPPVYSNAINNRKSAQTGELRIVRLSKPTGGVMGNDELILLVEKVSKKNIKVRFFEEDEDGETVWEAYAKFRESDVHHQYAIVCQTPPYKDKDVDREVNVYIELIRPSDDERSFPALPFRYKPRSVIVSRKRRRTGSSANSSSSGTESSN

GST-Aq-NF-kB = target: T6, GST-Aq-NF-kB (Amphimedon queenslandica, UniProt A9Y5G7 2-389)
T6 sequence: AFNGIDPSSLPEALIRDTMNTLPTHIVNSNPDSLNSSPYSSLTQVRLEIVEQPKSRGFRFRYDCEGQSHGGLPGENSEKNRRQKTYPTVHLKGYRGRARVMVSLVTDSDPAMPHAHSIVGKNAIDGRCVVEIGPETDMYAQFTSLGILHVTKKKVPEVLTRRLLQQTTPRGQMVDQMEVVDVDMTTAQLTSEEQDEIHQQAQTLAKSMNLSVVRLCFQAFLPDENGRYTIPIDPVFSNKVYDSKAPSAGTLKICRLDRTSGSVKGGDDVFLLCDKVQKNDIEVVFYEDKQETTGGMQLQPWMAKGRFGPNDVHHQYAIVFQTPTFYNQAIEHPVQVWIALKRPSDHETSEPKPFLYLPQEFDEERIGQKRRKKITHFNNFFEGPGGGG

GST-Hu-p50 = GST-Hu-p50 (Homo sapiens, UniProt P19838 7-356)
GST-Hu-p50, sequence (P19838 7-356): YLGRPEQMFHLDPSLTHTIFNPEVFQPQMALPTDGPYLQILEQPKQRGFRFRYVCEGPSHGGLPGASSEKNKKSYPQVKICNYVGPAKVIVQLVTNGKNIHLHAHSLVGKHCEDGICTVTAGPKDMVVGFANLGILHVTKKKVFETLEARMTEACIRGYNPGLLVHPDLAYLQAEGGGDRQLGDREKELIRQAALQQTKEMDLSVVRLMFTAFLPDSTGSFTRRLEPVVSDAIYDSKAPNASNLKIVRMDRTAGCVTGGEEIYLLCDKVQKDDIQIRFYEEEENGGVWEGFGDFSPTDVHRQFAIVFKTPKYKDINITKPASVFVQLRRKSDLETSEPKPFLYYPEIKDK

| Sequence | binding signal (GST-Ap-NF-kB RHD) | binding signal [1] | binding signal [2] | binding signal (GST-Co-NF-kB) | binding signal (GST-Dm-Relish) | binding signal (GST-Aq-NF-kB) | binding signal (GST-Hu-p50) |
| --- | --- | --- | --- | --- | --- | --- | --- |
| CCGATTAACATCAAGGGGAAAATTGATGTTAATCGGGTCTTGATTCGCTTGACGCTGCTG | 7.28 z-score | 8.8 z-score | 11.5 z-score | 8.77 z-score | 4.19 z-score | 7.23 z-score | 6.72 z-score |
| CCGATTAACATCAGAATTTTCCCTGATGTTAATCGGGTCTTGATTCGCTTGACGCTGCTG | 4.45 z-score | 7.42 z-score | 7.41 z-score | 5.08 z-score | 2.3 z-score | 6.44 z-score | 5.01 z-score |
| CCGATTAACATCAAACTTCCCCATGATGTTAATCGGGTCTTGATTCGCTTGACGCTGCTG | 6.34 z-score | 7.12 z-score | 7.9 z-score | 7.04 z-score | 5.5 z-score | 6.28 z-score | 5.87 z-score |
| CCGATTAACATCAAATACCCCCATGATGTTAATCGGGTCTTGATTCGCTTGACGCTGCTG | 6.79 z-score | 4.49 z-score | 4.86 z-score | 5.57 z-score | 3.98 z-score | 4.48 z-score | 5.11 z-score |
| CCGATTAACATCAGGAATGCCCCTGATGTTAATCGGGTCTTGATTCGCTTGACGCTGCTG | 5.19 z-score | 6.58 z-score | 3.31 z-score | 1.64 z-score | 5.92 z-score | 7.72 z-score | 5.39 z-score |
| CCGATTAACATCACACAACCCCCTGATGTTAATCGGGTCTTGATTCGCTTGACGCTGCTG | 5.16 z-score | 3.73 z-score | 4.93 z-score | 2.31 z-score | 4.91 z-score | 3.93 z-score | 4.68 z-score |
| CCGATTAACATCACGATTTCCCCTGATGTTAATCGGGTCTTGATTCGCTTGACGCTGCTG | 7.82 z-score | 7.92 z-score | 10.8 z-score | 8.64 z-score | 5.06 z-score | 5.72 z-score | 6.24 z-score |
| CCGATTAACATCAGGGGATTTAATGATGTTAATCGGGTCTTGATTCGCTTGACGCTGCTG | 7.05 z-score | 8.23 z-score | 9.99 z-score | 3.58 z-score | 7.98 z-score | 6 z-score | 6.98 z-score |
| CCGATTAACATCAAGATTTTCCCTGATGTTAATCGGGTCTTGATTCGCTTGACGCTGCTG | 4.58 z-score | 6.22 z-score | 7.42 z-score | 5.04 z-score | 1.5 z-score | 5.78 z-score | 4.29 z-score |
| CCGATTAACATCAAAAATCCCACTGATGTTAATCGGGTCTTGATTCGCTTGACGCTGCTG | 3.51 z-score | 3.55 z-score | 2.95 z-score | 1.65 z-score | 7.7 z-score | 3.87 z-score | 3.73 z-score |
| CCGATTAACATCACGTACTCCCCTGATGTTAATCGGGTCTTGATTCGCTTGACGCTGCTG | 4.07 z-score | 2.77 z-score | 3.43 z-score | 2.99 z-score | 4 z-score | 2.92 z-score | 2.83 z-score |
| CCGATTAACATCAGGGGATTCACTGATGTTAATCGGGTCTTGATTCGCTTGACGCTGCTG | 7.47 z-score | 7.31 z-score | 7.91 z-score | 3.35 z-score | 10.3 z-score | 6.42 z-score | 6.59 z-score |
| CCGATTAACATCACATAATCCCCTGATGTTAATCGGGTCTTGATTCGCTTGACGCTGCTG | 7.93 z-score | 9.03 z-score | 9.99 z-score | 3.86 z-score | 6.27 z-score | 6.55 z-score | 6.8 z-score |
| CCGATTAACATCAAATTTCCCTATGATGTTAATCGGGTCTTGATTCGCTTGACGCTGCTG | 4.13 z-score | 6.5 z-score | 6.37 z-score | 3.02 z-score | 2.55 z-score | 6.3 z-score | 5.04 z-score |
| CCGATTAACATCAGGGGGATAAATGATGTTAATCGGGTCTTGATTCGCTTGACGCTGCTG | 5.25 z-score | 5.54 z-score | 5.46 z-score | 7.85 z-score | 3.78 z-score | 4.4 z-score | 4.82 z-score |
| CCGATTAACATCAAGGGGGTACCTGATGTTAATCGGGTCTTGATTCGCTTGACGCTGCTG | 5.62 z-score | 3.48 z-score | 4.15 z-score | 2.65 z-score | 3.15 z-score | 3.5 z-score | 3.89 z-score |
| CCGATTAACATCAAGGGGGATTATGATGTTAATCGGGTCTTGATTCGCTTGACGCTGCTG | 8.36 z-score | 7.48 z-score | 8.59 z-score | 4.73 z-score | 6.5 z-score | 6.85 z-score | 7.48 z-score |
| CCGATTAACATCAAGGGGGTTTCTGATGTTAATCGGGTCTTGATTCGCTTGACGCTGCTG | 9.41 z-score | 8.37 z-score | 8.76 z-score | 2.34 z-score | 9.83 z-score | 7.81 z-score | 7.39 z-score |
| CCGATTAACATCAAAGTCTCCCCTGATGTTAATCGGGTCTTGATTCGCTTGACGCTGCTG | 5.38 z-score | 4.52 z-score | 5.65 z-score | 7.88 z-score | 1.57 z-score | 3.98 z-score | 3.28 z-score |
| CCGATTAACATCAGGGGAATCCATGATGTTAATCGGGTCTTGATTCGCTTGACGCTGCTG | 8.88 z-score | 9.29 z-score | 9.54 z-score | 5.44 z-score | 9.65 z-score | 7 z-score | 6.48 z-score |
| CCGATTAACATCAAAGATCCCCCTGATGTTAATCGGGTCTTGATTCGCTTGACGCTGCTG | 7.86 z-score | 7.46 z-score | 7.79 z-score | 6.69 z-score | 8.85 z-score | 6.88 z-score | 6.85 z-score |
| CCGATTAACATCAAATTTCCCCCTGATGTTAATCGGGTCTTGATTCGCTTGACGCTGCTG | 9.03 z-score | 9.93 z-score | 12.8 z-score | 12.3 z-score | 7.24 z-score | 7.79 z-score | 7.66 z-score |
| CCGATTAACATCACAAAGTCCCCTGATGTTAATCGGGTCTTGATTCGCTTGACGCTGCTG | 7.77 z-score | 7.32 z-score | 7.65 z-score | 2.97 z-score | 7.95 z-score | 6.4 z-score | 6.44 z-score |
| CCGATTAACATCAAATTCCCCCATGATGTTAATCGGGTCTTGATTCGCTTGACGCTGCTG | 8.6 z-score | 8.92 z-score | 9.99 z-score | 9.97 z-score | 7.71 z-score | 6.9 z-score | 7.09 z-score |
| CCGATTAACATCAGAGACTTCCCTGATGTTAATCGGGTCTTGATTCGCTTGACGCTGCTG | 1.92 z-score | 2.44 z-score | 2.19 z-score | 1.11 z-score | 1.95 z-score | 3.32 z-score | 1.57 z-score |

Source: publication PMC5700166
